# Results published in PubChem BioAssay.
# For some of these results: Entries with a potency or affinity are not part of this list. Activity calls are given as the source filed them.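 How the source made its calls, unless noted: active means luciferase signal above three times the same-plate solvent-only control wells; inactive means the rest.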 Peptide text beside a SMILES is read from it.
# How the values were obtained:
# [1] = target: NAD(+) hydrolase SARM1 (Homo sapiens) (UniProt Q6SZW1); assay: blocking NAD cleavage by SARM1 SAM-TIR – cell lysate, NAD-Glo luminescence (AID 1508614;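 active means compound whose remaining NAD level is above about 45 nM, limit read from the data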); conditions: SAM-TIR HEK293T lysate NADase, at 1 µM, stronger effect = higher value
# [2] = target: Mitogen-activated protein kinase 7 (Homo sapiens) (UniProt Q13164); assay: Gal4-ERK5 driven luciferase induction – cell-based, HTS, primary screen (AID 1508626); conditions: HeLa Gal4-ERK5 transactivation, 18 h, at 5 µM, stronger effect = higher value;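 further: luciferase driven by Gal4-ERK5 fusion binding five Gal4 sites before minimal TATA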
# [3] = blockers of polyQ-driven CASP3 activation – cell-based (AID 1583); conditions: polyglutamine-induced caspase-3 activation, cell assay; stronger effect = higher value;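 tested at 10 µM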
# [4] = yeast 75Q aggregation reduction – 75Q-TubU reporter (AID 1593); conditions: Yeast 75Q polyglutamine aggregation reporter
# [5] = restoration of touch response, mutant HTT neurons – whole organism, C. elegans mechanosensory neurons, N-terminal huntingtin (AID 1599); conditions: C. elegans polyQ-huntingtin mechanosensory neurons, stronger effect = higher value
# Mitogen-activated protein kinase 7 (Homo sapiens), sequence (Q13164 whole entry, looked up, the tested form may be a part): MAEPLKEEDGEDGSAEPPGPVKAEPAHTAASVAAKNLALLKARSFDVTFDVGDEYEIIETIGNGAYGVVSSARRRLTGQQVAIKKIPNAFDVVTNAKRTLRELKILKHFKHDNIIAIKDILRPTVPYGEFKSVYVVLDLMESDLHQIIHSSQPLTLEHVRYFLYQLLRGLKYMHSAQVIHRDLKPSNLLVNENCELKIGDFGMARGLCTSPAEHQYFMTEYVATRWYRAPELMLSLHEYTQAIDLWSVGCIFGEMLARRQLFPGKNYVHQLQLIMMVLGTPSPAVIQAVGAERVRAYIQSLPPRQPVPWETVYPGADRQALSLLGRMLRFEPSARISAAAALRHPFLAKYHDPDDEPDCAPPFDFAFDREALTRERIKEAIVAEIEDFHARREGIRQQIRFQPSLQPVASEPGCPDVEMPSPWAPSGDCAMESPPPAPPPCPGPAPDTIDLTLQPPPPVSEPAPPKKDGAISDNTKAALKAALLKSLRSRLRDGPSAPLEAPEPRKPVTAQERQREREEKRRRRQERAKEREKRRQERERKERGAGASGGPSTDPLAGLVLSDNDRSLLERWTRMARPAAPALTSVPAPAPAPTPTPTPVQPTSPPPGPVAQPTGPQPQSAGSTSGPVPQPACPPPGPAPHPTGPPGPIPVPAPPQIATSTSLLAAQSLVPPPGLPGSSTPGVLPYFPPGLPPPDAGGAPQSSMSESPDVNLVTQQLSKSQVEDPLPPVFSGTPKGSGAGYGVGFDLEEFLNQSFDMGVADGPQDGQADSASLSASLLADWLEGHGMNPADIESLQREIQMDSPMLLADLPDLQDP
# NAD(+) hydrolase SARM1 (Homo sapiens), sequence (Q6SZW1 whole entry, looked up, the tested form may be a part): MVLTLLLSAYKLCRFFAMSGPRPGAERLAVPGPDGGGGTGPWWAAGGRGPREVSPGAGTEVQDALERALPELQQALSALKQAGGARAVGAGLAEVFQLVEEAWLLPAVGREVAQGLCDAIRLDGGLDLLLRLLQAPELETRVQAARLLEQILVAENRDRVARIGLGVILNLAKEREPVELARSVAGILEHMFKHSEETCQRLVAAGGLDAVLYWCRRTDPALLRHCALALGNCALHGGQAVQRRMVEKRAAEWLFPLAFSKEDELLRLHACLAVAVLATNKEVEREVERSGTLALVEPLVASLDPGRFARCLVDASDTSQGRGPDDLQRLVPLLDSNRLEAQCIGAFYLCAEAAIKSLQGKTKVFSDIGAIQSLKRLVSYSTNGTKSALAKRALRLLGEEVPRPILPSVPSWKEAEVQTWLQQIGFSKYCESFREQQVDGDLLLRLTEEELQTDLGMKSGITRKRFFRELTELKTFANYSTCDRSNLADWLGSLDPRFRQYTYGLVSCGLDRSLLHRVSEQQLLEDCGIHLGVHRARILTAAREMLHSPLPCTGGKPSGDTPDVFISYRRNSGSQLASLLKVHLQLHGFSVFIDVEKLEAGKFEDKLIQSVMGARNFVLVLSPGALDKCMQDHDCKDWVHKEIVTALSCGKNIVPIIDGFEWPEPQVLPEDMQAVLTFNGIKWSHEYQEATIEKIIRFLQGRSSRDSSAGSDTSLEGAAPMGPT
smiles,measurement,setting,value
CC[C@H]1OC(=O)C[C@@H](O)[C@H](C)[C@@H](O[C@@H]2O[C@H](C)[C@@H](O)[C@H](N(C)C)[C@H]2O)[C@@H](CCN2C[C@H](C)C[C@H](C)C2)C[C@@H](C)C(=O)/C=C/C(C)=C/[C@@H]1CO[C@@H]1O[C@H](C)[C@@H](O)[C@@H](OC)[C@H]1OC,remaining NAD,[1],10 nM (inactive)
same,luciferase signal,[2],36 AU (inactive)
COc1cc2c(cc1OC)C1Cc3ccc(OC)c(OC)c3CN1CC2 (stereo not given),luciferase signal,[2],52 AU (inactive)
CC(=O)Oc1ccc2c(c1)CC[C@@H]1[C@@H]2CC[C@]2(C)[C@@H](OC(C)=O)CC[C@@H]12,luciferase signal,[2],8 AU (inactive)
CNS(=O)(=O)c1ccc(NC(=O)c2ccccc2C(=O)O)cc1,luciferase signal,[2],28 AU (inactive)
C[C@@]12CCc3occc3[C@H]1CC[C@@]13C[C@@H](CC[C@H]12)[C@@](O)(CO)C3,luciferase signal,[2],40 AU (inactive)
O=S(=O)([O][Al])OC[C@H]1O[C@@](COS(=O)(=O)[O][Al])(O[C@H]2O[C@H](COS(=O)(=O)[O][Al])[C@@H](OS(=O)(=O)[O][Al])[C@H](OS(=O)(=O)[O][Al])[C@H]2OS(=O)(=O)[O][Al])[C@@H](OS(=O)(=O)[O][Al])[C@@H]1OS(=O)(=O)[O][Al],luciferase signal,[2],84 AU (inactive)
O=c1c(O)c(-c2ccc(O)cc2)oc2ccccc12,luciferase signal,[2],76 AU (inactive)
C=C[C@](C)(O)CCC=C(C)C,luciferase signal,[2],36 AU (inactive)
O=c1c(O)cc2c(O)oc3c(=O)c(O)cc4c3c2c1CC=4O,inhibition,[3],-1.16%
same,score,[4],-1.91
same,rescue above control,[5],-6.17
CC(=O)O[C@H]1CC[C@@]2(C)[C@@H](CC[C@@H]3[C@@H]2CC(=O)[C@]2(C)[C@@H]4[C@H](C[C@@H]32)O[C@]2(CC[C@@H](C)CO2)[C@H]4C)C1,luciferase signal,[2],56 AU (inactive)
Nc1ncnc2c1ncn2C1OC(CO)[C@H](O)C1O (stereo not given in full),inhibition,[3],-97.3%
same,score,[4],1.18
same,rescue above control,[5],-9.49
NCCCCC(N)C(=O)NC(Cc1c[nH]c2ccccc12)C(=O)NC(CCCCN)C(=O)O (stereo not drawn) (H-Lys-Trp-Lys-OH; configuration not given here),inhibition,[3],5.19%
same,score,[4],1.32
same,rescue above control,[5],22.9
C=C1C(=O)OC2C1CCC1(C)CCC=C(C)C21 (stereo not given),inhibition,[3],56%
same,score,[4],0.7
same,rescue above control,[5],5.32
CC1=CC(=O)CC(C)(C)C1(O)/C=C/C(C)=C\C(=O)O (stereo not given),luciferase signal,[2],48 AU (inactive)
COC(=O)Oc1ccccc1C(=O)O,luciferase signal,[2],40 AU (inactive)
CC1=C2[C@@H]([C@H](C)CC[C@H]2/C=C(\C)C(=O)O)[C@H](O)C1,luciferase signal,[2],24 AU (inactive)
